Bioassay records as filed in PubChem.
Shown are actives, neighbours in structure and some others; about 3.5% of the full set was active somewhere.
BoNT-F LC inh = inhibitors of Botulinum neurotoxin F light chain protease; Multiplex microsphere protease cleavage assay, flow cytometry; 360,000 tested, 0.22% active; inhibition, % at 10 µM; in the data active = inhibition above about 35%, passing the limit was not always enough; inconclusive = no clear call, values can overlap the other calls
BoNT-A LC inh2 = inhibitors of Botulinum neurotoxin A light chain protease; multiplex microsphere protease substrate cleavage, flow cytometry; inhibition, % at 10 µM; 360,000 tested, 0.17% active
Anthrax LF prot = blocks Bacillus anthracis lethal factor protease; P15917; multiplex microsphere protease cleavage assay, LF; 360,000 tested, 0.12% active; inhibition, % at 10 µM; AID 588501
Bead autofluor = flagged as autofluorescent in microsphere protease counterscreen | compound autofluorescence counterscreen, microsphere flow cytometry; hits give high values | fluorescence intensity (concentration not given with the values) | 360,000 tested, 3.1% active | AID 624483; in the data active = fluorescence intensity above about 16000; inconclusive = no clear call, values can overlap the other calls
Each line names hits and unclear results; the compound was inactive in the other large screens; ! = not active in a repeat. Rule as the data show it, unless noted: active = inhibition above about 30%; inconclusive = no clear call, values can overlap the other calls; inactive = below that.

COc1cccc(C(C)N(C)Cc2nc(-c3ccoc3)oc2C)c1 (stereo not drawn)	none
Oc1ccc(/C=C/c2nc(-c3ccccc3O)n(-c3ccccc3)n2)cc1	Bead autofluor 24194
CC1(C)CC(=O)c2c(O)cc(OCc3ccc([N+](=O)[O-])cc3)cc2O1	BoNT-A LC inh2 inconclusive, Bead autofluor 24979
O=C1C=Cc2cccc3ccc(O)c1c23	BoNT-A LC inh2 61.1, Anthrax LF prot 38.0
CNC(=O)NC(=O)C(OC(=O)CCNS(=O)(=O)c1ccccc1)c1ccccc1 (stereo not drawn)	Bead autofluor 18283
COc1ccc(CCNC(=O)CC(C)S(=O)(=O)c2ccc3c(c2)NC(=O)CO3)cc1OC (stereo not drawn)	none
O=C(Nc1cccc2cccnc12)c1cccnc1	Bead autofluor 18275
N#Cc1nc(-c2cccs2)oc1N1CCN(c2ccccc2)CC1	Bead autofluor 20556
Cc1nc2c(oc3ccccc32)c(=O)o1	Bead autofluor 16908
CCn1c(SCC(=O)N2CCCC(C)C2)nnc1-c1ccco1 (stereo not drawn)	none
CN1CCN(c2ccc(CNS(=O)(=O)c3ccsc3)cc2)CC1	none
Cc1nn(C(C)C(=O)NCCCN2CCCCCC2)c(=O)c2cc3sccc3n12 (stereo not drawn)	none
Cc1csc(N/N=C/c2ccc(O)c([N+](=O)[O-])c2)n1	Bead autofluor 22477
NNC(=O)CCn1c2ccccc2c2ccccc21	none
O=C(Nc1ccc(F)cc1)NC1CCN(Cc2nnnn2Cc2ccco2)CC1	BoNT-A LC inh2 inconclusive, Bead autofluor 22240
Cc1cc(C)n(CC(O)Cn2cnc3c2c(=O)n(C)c(=O)n3C)n1 (stereo not drawn)	Bead autofluor 22564
COc1ccc(Cc2nc3c([nH]2)c(=O)n(C)c(=O)n3C)cc1OC	none
COC(=O)c1ccc(NC(=O)c2ccccc2SC)cc1	Bead autofluor 16827
C#CCOC(=O)c1ccccc1C(=O)N(CC)CC	BoNT-A LC inh2 inconclusive, Bead autofluor 17452
CCCOc1ccc(N2C(=O)CC(N(Cc3ccco3)C(=O)CC)C2=O)cc1 (stereo not drawn)	none
COCCN1CSC(=S)N(Cc2ccco2)C1	Bead autofluor 21084
CC(Nc1ccc(F)cc1)=[N+](C)CCNS(=O)(=O)c1ccc(Cl)cc1	none
O=C(NC(=S)N(CCO)Cc1ccccc1)c1cc(Br)ccc1Cl	none
O=C(CCc1ccc(S(=O)(=O)N2CCOCC2)cc1)N/N=C/c1ccc(O)c(O)c1O	none
CC(C)OC(=O)c1cccnc1SCc1cc(=O)n2ccccc2n1	Bead autofluor 24425
CCC(NC(=O)c1cccc(Cn2cc([N+](=O)[O-])cn2)c1)c1ccc(C(C)C)cc1 (stereo not drawn)	none
Cc1ccc(N2CC(O)Cn3c2nc2c3c(=O)[nH]c(=O)n2C)cc1 (stereo not drawn)	BoNT-F LC inh inconclusive
O=C(CNCc1ccc(F)cc1)Nc1ccc(C(=O)N2CCCCC2)cc1	none
CCOc1ccc(N(CC)S(=O)(=O)c2ccc3c(c2)oc(=O)n3C)cc1	Bead autofluor 17539
O=C1/C(=C/c2cccnc2)Oc2cc(OS(=O)(=O)c3ccc(Cl)cc3)ccc21	Bead autofluor 21029
COc1ccc(-n2c(Cc3cccn3C)nnc2SCC(=O)NCc2ccc(F)cc2)cc1	none
O=C(CCC1CCCC1)Nc1ccccc1-c1ccccc1	none
Cc1ccc(C(=O)C(OC(=O)CN2C(=O)c3ccccc3C2=O)c2ccccc2)cc1C (stereo not drawn)	Bead autofluor 22707
CC1=C(C#N)C(NC(=O)c2ccc(C)cc2)(C(F)(F)F)C(=O)N1 (stereo not drawn)	Bead autofluor 19042
CC[C@H]1C=C[C@@H](C(C(=O)OC)C(=O)OC)CN1C(C)=O	none
C=CCn1cn[nH]c1=S	none
Cc1cc(C)nc(SCC(=O)NC2=NN=C(c3ccc(Br)cc3)CS2)n1	BoNT-A LC inh2 inconclusive, Bead autofluor 24625
O=C(CSc1nnc(-c2cccnc2)n1-c1ccccc1)Nc1ccccc1	none
CC1(C)CC(NC(=O)c2ccc(F)cc2)CC(C)(C)N1	none
COCCNC(=O)c1cc2c(=O)n3cccc(C)c3nc2n(Cc2ccncc2)c1=N	none
Cc1cc(OCc2cc(C(=O)N3CCC(Oc4cccnc4)CC3)no2)cc(C)c1Cl	Bead autofluor inconclusive
Fc1ccccc1CCNc1c2c(nc3ncnn13)CCCC2	none
Cc1ccc(Oc2ccccc2/C=C2\SC(=O)N(C)C2=O)cc1	Bead autofluor 21464
COc1ccc(-c2csc(-c3cc4ccccc4oc3=N)n2)cc1	BoNT-A LC inh2 39
COc1ccc(C)cc1NC(=O)NC1CCCCCCC1	none
Cc1ccccc1-n1c(SCC(=O)N2CCC(C(=O)O)CC2)nnc1-c1ccncc1	none
O=C(Nc1ccccc1)c1cc2c(=O)c3ccccc3oc2nc1C(F)(F)F	none
CC(=O)Nc1ccc(S(=O)(=O)N(C)CC(=O)OCC(=O)N(C)C2CCS(=O)(=O)C2)cc1 (stereo not drawn)	Bead autofluor inconclusive
CCOC(=O)c1sc(NC(=O)CSc2nc(C)cc(C)c2C#N)c(C#N)c1C	none
Cc1cc(S(=O)(=O)Nc2ccc(C(=O)NCC(C)(C)N3CCOCC3)cc2)ccc1F	none
COc1ccc(/C=C/C(=O)c2ccc(Cl)s2)cc1O	none
CCCn1c(N)c(Sc2ccc([N+](=O)[O-])cc2)c(=O)n(CCC)c1=O	none
Cc1ccc2[nH]c(=O)c(CN(Cc3cccs3)Cc3nnnn3Cc3ccccc3)cc2c1	none
O=c1oc2cc(O)ccc2cc1-c1nc2c(s1)CCc1ccccc1-2	BoNT-A LC inh2 47.3
Cc1ccc(NC(C)c2cc(Cl)ccc2O)cc1 (stereo not drawn)	BoNT-A LC inh2 inconclusive, Bead autofluor 21916
COc1cc2cc(CN(C(=O)NC3CCCCC3)C3CCCC3)c(=O)[nH]c2cc1OC	none
CC(=O)c1ccc(S(=O)(=O)N2CCC(NC(=O)c3ccccc3)CC2)cc1	none
COc1ccc(CN(Cc2cc3cc(OC)c(OC)cc3[nH]c2=O)C(=O)NC2CCCCC2)cc1	Bead autofluor 22119
Cn1cc([N+](=O)[O-])c(C(=O)Nc2ccn(Cc3c(F)c(F)cc(F)c3F)n2)n1	BoNT-A LC inh2 inconclusive, Bead autofluor 23100
CC(C)(C)NC1=CC(=O)OC12CCCCC2	Bead autofluor 23197
Cc1ccccc1C(=O)NCCc1nnc(SCC(=O)Nc2nc(-c3ccccc3)cs2)n1C	BoNT-A LC inh2 inconclusive, Bead autofluor 20936
Cc1ccc(-n2c(Cc3cccn3C)nnc2SCC(=O)NCc2ccc3c(c2)OCO3)cc1	Bead autofluor 21493
O=C(OCCN1CCCCC1)c1ccc(O)cc1	Bead autofluor 21154
COc1ccc(S(=O)(=O)N(CCc2ccccc2)CC(=O)NC(C)C)cc1	Bead autofluor 22967
COC(=O)c1ccccc1NC(=O)N1CCN(C/C=C/c2ccccc2)CC1	Bead autofluor 20603
Cc1ccc(NC(=O)N2CCC(c3nc4c(nnn4Cc4cccc(Cl)c4)c(=O)[nH]3)CC2)cc1	none
Cc1ccc(C)c(CSc2nnc([C@@H](N)C(C)C)o2)c1	Bead autofluor 16262
O=C(Nc1ccc(N2CCN(C(=O)c3cccs3)CC2)c(Cl)c1)c1ccco1	Bead autofluor 16928
COc1cc(C(=O)Nc2cccc(C)c2C)ccc1OCC(=O)N1CCOCC1	none
CC(C)(C)c1cnnn1-c1ccc(C=O)cc1	Bead autofluor 24224
COC(=O)c1ccc(CNC(=O)c2ccc(OCC(=O)N3CCOCC3)c(OC)c2)cc1	none
O=C(Nc1cccc2c1CCCC2)c1ccco1	Bead autofluor 20290
